Assay results as given in PubChem BioAssay AID1159580 (chemical genetic matrix, 2015).
Values joined by “and” are separate entries in the source; they are usually repeats but may differ in a detail not shown here. Equal values may be shown once. Screen size: about 5,500 compounds; about 2,000 (36%) were called active. Roughly 18% stayed inconclusive and do not appear here. Cut-off read from the data, not from the text of the source: active = normalized growth mostly below about 0.91 (no sharp cut-off); inconclusive = no clear call, values can overlap the other calls; inactive = mostly above about 0.92. This is one part of the list.

Experiment: chemical genetic growth profiling, strain panel (AID 1159580);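 note: tested at 20 µM; growth read once vehicle control cultures reached saturation at 30 °C; 1 = growth at the plate median or of vehicle wells; lower values mean less growth of the strain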
Settings: S. cerevisiae deletion strains, growth OD

Measured: normalized growth

Cc1cc(=O)oc2cc(O)c(O)cc12
active: locus YER155C, strain BEM2 (second series), hits give low values 0.787
inactive: locus YAL021C, strain ccr4, hits give low values 1.01 | locus YAL026C, strain drs2, hits give low values 0.996 | locus YAL030W, strain snc1, hits give low values 1 | locus YBL061C, strain skt5, hits give low values 0.999 | locus YBR009C, strain hhf1, hits give low values 0.963 | locus YBR021W, strain FUR4, hits give low values 1.02 | locus YBR023C, strain chs3, hits give low values 0.998 | locus YBR171W, strain sec66, hits give low values 0.987 | locus YBR229C, strain ROT2, hits give low values 1 | locus YBR231C, strain swc5, hits give low values 0.995 | locus YBR279W, strain paf1, hits give low values 0.987 | locus YCL011C, strain gbp2, hits give low values 0.994 | locus YCL016C, strain dcc1, hits give low values 1 | locus YCL029C, strain bik1, hits give low values 0.974 | locus YCL061C, strain MRC1, hits give low values 0.989 | locus YCL069W, strain vba3, hits give low values 0.99 | locus YCR088W, strain abp1, hits give low values 1 | locus YDL005C, strain med2, hits give low values 0.98 | locus YDL035C, strain GPR1, hits give low values 0.973 | locus YDL040C, strain nat1, hits give low values 0.983 | locus YDL074C, strain BRE1, hits give low values 0.976 | locus YDL101C, strain DUN1, hits give low values 0.958 | locus YDL134C, strain PPH21, hits give low values 0.955 | locus YDL185W, strain tfp1, hits give low values 0.979 | locus YDL192W, strain arf1, hits give low values 0.961 | locus YDR001C, strain nth1, hits give low values 0.998 | locus YDR069C, strain doa4, hits give low values 0.994 | locus YDR101C, strain arx1, hits give low values 0.973 | locus YDR137W, strain rgp1, hits give low values 0.964 | locus YDR159W, strain sac3, hits give low values 0.997 | locus YDR162C, strain NBP2, hits give low values 0.985 | locus YDR195W, strain ref2 1.05 | locus YDR297W, strain sur2, hits give low values 0.995 | locus YDR318W, strain mcm21, hits give low values 0.966 | locus YDR334W, strain swr1, hits give low values 0.99 | locus YDR335W, strain msn5, hits give low values 0.994 | locus YDR388W, hits give low values 0.99 | locus YDR392W, strain spt3, hits give low values 0.91 | locus YDR502C, strain sam2, hits give low values 0.974 | locus YEL003W, strain gim4, hits give low values 0.981 | locus YEL037C, strain rad23, hits give low values 0.991 | locus YEL061C, strain CIN8 (second series), hits give low values 0.988 | locus YEL061C, strain CIN8, hits give low values 0.999 | locus YER015W, strain faa2, hits give low values 0.998 | locus YER016W, strain bim1, hits give low values 0.995 | locus YER110C, hits give low values 0.973 | locus YER111C, strain swi4, hits give low values 1.01 | locus YER155C, strain BEM2, hits give low values 1.01 | locus YER167W, strain BCK2, hits give low values 1.02 | locus YFR010W, strain ubp6, hits give low values 0.997 | locus YGL078C, strain dbp3, hits give low values 0.959 | locus YGL086W, strain mad1, hits give low values 0.993 | locus YGL167C, strain pmr1, hits give low values 0.99 | locus YGL173C, strain kem1, hits give low values 0.978 | locus YGL227W, strain vid30, hits give low values 1 | locus YGL240W, strain doc1, hits give low values 0.952 | locus YGL248W, strain PDE1, hits give low values 0.98 | locus YGL253W, strain hxk2, hits give low values 1 | locus YGR078C, strain PAC10, hits give low values 0.983 | locus YGR135W, strain pre9, hits give low values 0.957 | locus YGR229C, strain SMI1, hits give low values 0.974 | locus YGR252W, strain gcn5, hits give low values 0.79 | locus YHR013C, strain ard1, hits give low values 0.985 | locus YHR027C, strain rpn1, hits give low values 1 | locus YHR030C, strain SLT2, hits give low values 1.01 and 0.905 | locus YHR079C, strain IRE1 (second series), hits give low values 1.01 | locus YHR079C, strain IRE1, hits give low values 0.901 | locus YHR094C, strain hxt1, hits give low values 1.02 | locus YHR129C, strain ARP1, hits give low values 0.999 | locus YHR142W, strain chs7, hits give low values 0.958 | locus YHR200W, strain rpn10, hits give low values 0.972 | locus YIL066C, strain RNR3, hits give low values 1 | locus YIL073C, strain SPO22, hits give low values 1 | locus YIL125W, strain kgd1, hits give low values 1.01 | locus YIR030C, strain dcg1, hits give low values 0.99 | locus YJL092W, strain hpr5, hits give low values 0.993 | locus YJL095W, strain BCK1 (second series), hits give low values 0.998 | locus YJL095W, strain BCK1, hits give low values 0.932 and 0.924 | locus YJL115W, strain asf1, hits give low values 0.994 | locus YJL129C, strain trk1, hits give low values 1.05 | locus YJL134W, strain LCB3, hits give low values 1.01 | locus YJL154C, strain vps35, hits give low values 1.01 | locus YJL164C, strain tpk1, hits give low values 0.973 | locus YJL166W, strain qcr8, hits give low values 0.995 | locus YJL168C, strain set2, hits give low values 1 | locus YJL187C, strain SWE1 (second series), hits give low values 0.991 | locus YJL187C, strain SWE1, hits give low values 0.999
